D2 PAM-1 – positive allosteric modulators of human D2 dopamine receptor | AID 624464 | 360,000 tested, 0.23% active | potentiation, % (concentration not given with the values) | P14416 | DiscoveRx D2 beta-arrestin cells, luminescence, 90 min; 100% = 57 uM dopamine signal; in the data active = potentiation above about 50%; inconclusive = mostly about 30% to 49%
Target sequence (P14416 whole entry, looked up): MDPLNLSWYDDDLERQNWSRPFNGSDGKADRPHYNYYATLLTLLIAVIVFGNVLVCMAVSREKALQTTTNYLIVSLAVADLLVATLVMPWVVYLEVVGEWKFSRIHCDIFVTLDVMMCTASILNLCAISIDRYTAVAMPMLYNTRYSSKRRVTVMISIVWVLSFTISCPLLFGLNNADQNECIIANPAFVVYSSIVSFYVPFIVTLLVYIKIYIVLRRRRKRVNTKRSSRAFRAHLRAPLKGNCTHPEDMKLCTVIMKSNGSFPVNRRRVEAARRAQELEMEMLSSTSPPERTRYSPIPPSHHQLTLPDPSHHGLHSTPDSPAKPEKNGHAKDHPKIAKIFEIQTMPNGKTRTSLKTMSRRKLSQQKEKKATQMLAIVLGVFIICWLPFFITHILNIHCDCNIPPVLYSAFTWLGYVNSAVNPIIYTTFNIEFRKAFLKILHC
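PathHunter D2 cells, attached overnight at 37 deg C, received compound in DMSO plus dopamine at EC20 (50 nM final) for 90 min at 37 deg C. Beta-arrestin recruitment was read as luminescence after 1 h with detection reagent at ambient temperature.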
D2 PAM-2 – positive allosteric modulators of human D2 dopamine receptor; P14416; HEK293 T-REx D2, calcium flux, EC20 dopamine potentiation; potentiation, % at 10 µM; 340,000 tested, 0.34% active;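 active = potentiation over 3 SD above the plate norm, cut at about 30% in these data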; note: 0% is about no effect
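Potentiation of an EC20 dopamine calcium response measured kinetically over 180 s, after a preceding 180 s compound-only read flagging agonists. Cells: inducible Hek293 Trex D2 line, 4000/well, cultured overnight at 30 C before dye loading.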
D2 ag-1 – activates the human D2 dopamine receptor | HEK293 T-REx D2 cells, calcium flux agonist mode | activation, % at 2 µM | 340,000 tested, 0.53% active;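 active = activation over 3 SD above normal in the single-dose calcium agonist read, cut at about 30% in these data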; note: 0% is about no effect
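HEK293 Trex D2 cells, tetracycline-induced, o/n 30 C 5% CO2; no-wash Ca dye, RT 30–90 min; 10-cycle baseline, 23 nl cpd added, kinetic Ca read 180 s; agonist hits = positive Ca response.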
D2 antagonist – D2 dopamine receptor (human) antagonism; P14416; HEK293 TREx D2 cells, calcium flux, dopamine EC80; inhibition, % at 10 µM; 340,000 tested, 2% active; in the data active = inhibition above about 30%; inactive = below that, where a call was filed; note: 0% is about no effect
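Tetracycline-induced HEK293 TREx cells expressing D2 receptor forced-coupled to calcium signalling, loaded with no-wash calcium dye. Compounds added and calcium flux read 180 s, then dopamine added at EC80 and read a further 180 s.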
D2 ag-2 – human D2 receptor agonism in beta-arrestin assay; DiscoveRx PathHunter D2 beta-arrestin, luminescence, 90 min; 100% = 57 uM dopamine signal; activation, % (concentration not given with the values); 360,000 tested, 0.084% active; AID 624465; in the data active = activation above about 40%; inconclusive = between about 15% and that limit
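Agonist mode: compounds alone added to overnight-plated D2 PathHunter cells for 90 min at 37 C, with 57 uM final dopamine (EC100) defining full response. Beta-arrestin recruitment detected by chemiluminescent reagent, read after 1 h at ambient temperature.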
Numbers without * were called inactive; u = inconclusive; x = not tested or not shown; ! = a repeat was not active. This is a sample that favours compounds with a hit; in the whole collection about 2.4% have one here.

SMILES | D2 PAM-1 | D2 PAM-2 | D2 ag-1 | D2 antagonist | D2 ag-2
CCc1ccc2nc(N(CCN(CC)CC)C(=O)c3cccs3)sc2c1 | x | 1 | 0 | x | x
Cc1ccc(C(=O)Nc2ccc3c(c2)N(C)C(=O)c2ccccc2S3)cc1F | x | 9 | 1 | x | x
CCc1ccccc1NC(=O)CC(c1ccc(F)cc1)N1Cc2ccccc2C1=O (stereo not given) | x | 5 | 1 | x | x
CCCCCn1c(CN2CCCCC2CC)nc2c1c(=O)n(C)c(=O)n2C (stereo not given) | -4 | 55* | 0 | 4 | 0
CCc1[nH]nc(C(=O)N2CCCC(Nc3cccc(F)c3)C2)c1C (stereo not given) | 75* | 11 | 0 | -15 | 3
CCc1nnc(N/N=C/c2c(F)cccc2Cl)n1N | 15 | -2 | -1 | 2 | 41*
CC(C)CCN1CCN(Cc2cccc3nonc23)CC1CCO (stereo not given) | -7 | -23 | 1 | 54* | -2
O=C(O)c1nn(CCOc2cccc(Cl)c2)c(=O)c2ccccc12 | 1 | 1 | 0 | -4 | -3
Cn1nnnc1SCCCNCc1ccccc1OCc1ccccc1Cl | x | x | 1 | x | x
Cc1nn(C)c(C)c1NC(=S)Nc1ccc(S(=O)(=O)Nc2ncccn2)cc1 | -3 | 1 | 1 | 31* | 0
CCN1CCN(c2nc(Nc3ccccc3)nc(N)c2[N+](=O)[O-])CC1 | -35 | -20 | -2 | 84* | -7
Cc1cccc(NC(=O)CSc2nnc(-c3cnccn3)n2Cc2ccco2)c1 | -18 | 25 | 0 | -12 | -4
Cc1ccc(C2=CC(=O)C[C@H](c3ccc(Cl)cc3)C2)cc1 | -14 | 8 | 1 | -2 | -6
Cc1ccc(-c2nc3sccn3c2Nc2ccccc2C)cc1 | x | 20 | x | x | x
CCc1ccccc1NC(=O)c1cnc(N2CCCCC2)c2ccccc12 | x | 2 | 0 | x | x
Cc1ccc(C(=O)NCc2ccc(N(C)C)cc2)cc1NC(=O)c1nsc2ccccc12 | x | -6 | x | x | x
CCN1CCN(C2CC(=O)NC2=O)CC1 (stereo not given) | x | 2 | -1 | -5 | x
COc1cccc(N2CCN(C(=O)c3cc4c(OC)c(OC)c(OC)cc4[nH]3)CC2)c1 | -9 | -12 | 1 | 38* | 2
COc1ccc(NC(=S)N(CCCN2CCC(C)CC2)Cc2cccs2)cc1 | -18 | x | -1 | 18 | -1
COc1ccc(Cl)cc1NC(=O)CN(C)C(=O)c1cn(-c2ccccc2)nc1-c1cccnc1 | -36 | -11 | -1 | 44* | -4
CC1=C(C)CC(C(=O)N2CCN(Cc3ccccc3)CC2)C(C(=O)O)C1 (stereo not given) | -23 | 30* | 4 | 0 | -4
Cc1c(C)n(-c2ccccc2)c2ncnc(NCCN(C)C)c12 | -23 | -25 | 0 | 40* | -6
O=C(NC1CCN(Cc2ccccc2)CC1)c1c(Cl)cccc1Cl | -25 | 4 | 0 | -6 | -3
Cc1cccc(CNC(=O)C2CCC(=O)N(C3CC3)C2)c1 (stereo not given) | -4 | 52* | 0 | 0 | -1
COc1ccc(-c2csc3nc(-c4ccccc4C)oc(=O)c23)cc1OC | x | 3 | 0 | x | x
SMILES | D2 PAM-1 | D2 PAM-2 | D2 ag-1 | D2 antagonist | D2 ag-2
CC(=O)Nc1ccc(S(=O)(=O)Nc2ccccc2C(=O)N2CCCCC2)cc1 | -9 | 31* | -1 | 3 | -4
Cn1c(=O)c2c(nc(N3CCN(c4ccc([N+](=O)[O-])cc4)CC3)n2C)n(C)c1=O | -5 | 3 | 0 | 34* | -19
CCN1CCN(c2nc(Nc3cccc(C)c3)nc(N)c2[N+](=O)[O-])CC1 | -15 | -18 | 0 | 85* | -6
CC(Sc1nnnn1C1CC1)C(=O)N1CC(=O)Nc2ccccc21 (stereo not given) | 28 | -1 | 0 | 47* | 3
Cc1ccc(CNC(=O)C(NS(=O)(=O)c2ccc3nc(C)sc3c2)C(C)C)cc1 (stereo not given) | -5 | -4 | 0 | 0 | -3
Cc1ccc(/C=N/NC(=O)c2ccc(N(C)S(=O)(=O)c3ccccc3)cc2)cc1 | -7 | -5 | 0 | 48* | 1
COc1ccccc1N1CCN(C2CCN(C(=O)COc3ccccc3)CC2)CC1 | -32 | -22 | 27 | 90* | 1
Cc1ccccc1OCCC(=O)N1CCN(S(=O)(=O)c2ccc(Br)cc2)CC1 | -24 | 4 | -1 | 55* | -3
CSc1cccc(NC(=O)CN(c2cccc(C)c2)S(C)(=O)=O)c1 | -9 | -9 | 1 | 30* | 0
N#CC1=C(SCC(=O)NC2CC2)NC(=O)C(C#N)C12CCCCC2 (stereo not given) | 5 | 9 | 0 | 4 | 3
Cc1cc(C(=O)COC(=O)c2cc(O)c3ccccc3c2O)c(C)n1CC1CCCO1 (stereo not given) | 83* | -3 | 2 | 8 | u
c1ccc(N=C(c2cccs2)N2CCOCC2)cc1 | -18 | -14 | 1 | 32* | -16
O=C(NCC(c1ccc(F)cc1)N1CCOCC1)c1nn(-c2ccccc2)c(=O)c2ccccc12 (stereo not given) | -2 | -33 | 0 | 70* | -5
Cc1cc(NC(=O)c2oc3c(c2C)-c2[nH]ncc2CC3)ccc1Br | x | 2 | 0 | x | x
COc1ccc(-c2c(C)nn3c(N4CCN(Cc5ccccc5)CC4)cc(C)nc23)cc1OC | -1 | 31* | 0 | 26 | -5
Cc1c(Cl)cccc1NC(=O)CCn1cnnn1 | x | -1 | x | x | x
COc1cc(C(=O)Nc2cc(S(C)(=O)=O)ccc2Cl)ccc1OCC(=O)N1CCOCC1 | -4 | -6 | 0 | 36* | -5
CC(C)NC(=O)c1csc(COCCO)n1 | -6 | x | x | x | -4
O=C(Nc1cccc(OC(F)(F)F)c1)[C@@H]1O[C@H](CO)[C@H](O)[C@H](O)[C@H]1O | -3 | x | x | x | -3
COc1ccc(Cl)cc1NC(=O)c1c(C(=O)Nc2cccc(C)c2C)sc2nc(C)cc(=O)n12 | x | 11 | 0 | x | x
CCN1C(=O)c2ccccc2Sc2ccc(C(=O)NCCC(C)C)cc21 | -21 | -26 | 0 | 44* | -4
CCOc1ccccc1NC(=O)C(NS(=O)(=O)c1ccc2c(c1)CCC(=O)N2)c1ccccc1 (stereo not given) | x | -1 | 1 | x | x
OC(CN1CCOCC1)CN1CCOCC1 | -9 | 11 | 1 | 12 | -2
Cc1ccc(CCNC(=O)c2cnc3c(-c4ccc(F)cc4)c(C)nn3c2C)cc1 | x | -11 | 0 | x | x
CCOc1cccc2sc(Nc3nc4ccc(NC(C)=O)cc4s3)nc12 | 4 | -14 | 1 | 31* | 4
CN(CC(O)CN1CCOCC1)S(=O)(=O)O (stereo not given) | -5 | 4 | 1 | 34*! | -2
Cc1ccc(CC(=O)Nc2nncs2)cc1 | 4 | 0 | 0 | 47* | 0
Cc1cc2c(s1)Nc1ccccc1N=C2N1CCN(C)CC1 | x | x | x | 77* | x
Cc1ccc(CNC(=O)C2CCCCN2S(=O)(=O)c2ccc(F)cc2)cc1 (stereo not given) | x | -6 | 1 | x | x

Screens as filed in PubChem BioAssay.
